Screening results from PubChem BioAssay.
Shown are actives, neighbours in structure and some others; about 3% of the full set was active somewhere.
CRE Fsk mod = modulators of forskolin-stimulated CRE signaling in CHO cells; CHO CRE-bla reporter (cAMP response element driving beta-lactamase), forskolin EC10, beta-lactamase ratio; Potency, µM (series often up to 38.2 µM), for inactives: top-dose activity change, negative = inhibition, actives largely listed as activators; 2.5% of 71,000 active; active means well fitted activation curve with a large enough effect in the signal ratio, with a control signal flat, not every such curve was filed as active; inconclusive means small, poorly fitted or top-dose-only effect, or effect the other way, or a change in a side signal; the % refers to the signal ratio; further: % of control where 0% means no effect
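Cells were plated overnight at 37 °C, exposed to compound titrations plus EC10 NKH 477 for 3 h, then given CCF4 dye for 2 h at room temperature. Blue/green (460/530 nm) ratio was converted to %Activity and AC50 values calculated.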
p53ts 39C kill = kills p53ts cells at the nonpermissive temperature; H1299-p53A138V viability at 39C, ATP luminescence, 24 h; Potency, µM (top dose mostly 46.1 µM), without a hit: at the top dose activity change, negative = cell killing, hits mostly cytotoxic; 1.5% of 130,000 active; AID 902; further: on the % scale 0 is the no-effect control and ±100 the full control effect; nearly all actives have a fitted effect of over 55% in size
IkB sig inh = suppresses IkB signaling in ABC-DLBCL reporter cells. ABC-DLBCL IkBa-CBG/CBR dual luciferase ratio, 4 h; response scale: scaled: untreated 0%, proteasome inhibitor 100%. Potency, µM (top dose mostly 57.1 µM), without a hit: at the highest dose IkBa stabilization activation. 0.04% of 110,000 active; active means well fitted curve in the direction sought with a large enough effect in the signal ratio, not every such curve was filed as active; inconclusive means small, poorly fitted or top-dose-only effect, or a change in a side signal; the % refers to the signal ratio;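 further: the direction sought is a rising ratio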
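Curves were fitted separately to fusion (green), unfused (red) and ratio luminescence, then classed by r2, magnitude and activity. Cells: OCI-Ly3, 4 h compound plus doxycycline at 37C; 10 uM MG-132 defined full response.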
p53ts 32C tox = p53ts cell cytotoxicity, permissive temperature; Potency, µM (doses to about 46.1 µM), for the others: at the top dose activity change, negative = cytotoxicity, actives largely listed as cytotoxic; AID 924; H1299-p53A138V at 32C, ATP luminescence viability, 24 h; 0.93% of 130,000 active;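 further: 0% = DMSO and -100% = full killing by reference compound; nearly all actives have a fitted effect of over 55% in size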
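H1299-p53 A138V cells (temperature-sensitive p53) exposed 24 h to up to 46 uM compound at 32C, where p53 is wild-type in conformation. Viability read as ATP luminescence and normalised to DMSO and 100 uM tamoxifen. AC50 fitted with the Hill equation.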
Peg3 imprint = genomic imprint erasure induction; mouse ES Peg3-LacZ reporter, beta-gal luminescence, 40 h; Potency, µM (series often up to 60.7 µM), without a hit: at the top dose activity change, positive = activation, hits mostly activators; 0.02% of 110,000 active; AID 1948
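Readout: BetaGlo luminescence (5 min, room temp) for LacZ from the normally silent maternal Peg3 allele in female Peg3LacZ-Neo ES cells. Cells 300/well, 40 h, 37C, 5% CO2. Data normalized per plate to negative controls.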
Numbers without * were called inactive; u = inconclusive; x = no result shown; ! = a repeat was not active; [ ] = another dose, or the depositor's remark. Unless noted, the call rests on the fitted dose curve; in most records, active means well fitted curve in the direction sought with a large enough effect; inconclusive means small, poorly fitted or top-dose-only effect, or another doubt; inactive means no such curve, though single readings can be large; an effect the other way counts as inactive or inconclusive. Potency means the concentration at half of the fitted maximal effect.

SMILES	CRE Fsk mod	p53ts 39C kill	IkB sig inh	p53ts 32C tox	Peg3 imprint
Cc1cc2n(n1)C(c1ccc(N(C)C)cc1)Nc1ccccc1-2 (centres undefined)	7.94µM*	u	1.5%	u	-17.0%
COc1cc(Cl)c(C)cc1Nc1c2c(nc3ccccc13)CCC2	x	2µM*	u	u	-19.2%[10.9 µM]
CCN1C(=O)c2cccc3c(NC(=O)c4ccccc4)ccc1c23	x	1.5%	x	-9.1%	x
Cc1ccccc1C1CC(=O)Oc2ccc(O)cc21 (centres undefined)	x	x	x	x	20.6%[97.3 µM]
CCn1c(CCNC(=O)c2ccc(OC)c(OC)c2)nc2ccccc21	12.6µM*	-11.7%	0.8%	-3.3%	-7.6%
Cn1c(N)c(S(=O)(=O)c2ccc(Br)cc2)c2nc3ccccc3nc21	15.8µM*	-8.5%	8.2%	0.3%	-13.8%
CCOC(=O)c1cc(S(=O)(=O)N2CCN(c3cc(Cl)ccc3C)CC2)[nH]n1	x	-11.0%	u	2.7%	-6.2%[10.9 µM]
CCN1C(=O)c2cccc3c(S(=O)(=O)Nc4ccccn4)ccc1c23	u	-3.5%	8.6%	-6.6%	-16.6%
CN(C)c1ccc(-c2nc(N3CCNCC3)c3ccccc3n2)cc1	u	10µM*	-4.9%[11.4 µM]	12.6µM*	-65.1%
Cc1ccccc1OCCCn1c(CCNC(=O)C2CCCCC2)nc2ccccc21	x	15.8µM*	u	-11.5%	-9.2%[10.9 µM]
COc1cc(NC(=O)CSc2nc(-c3cccs3)cc(C(F)(F)F)n2)cc(OC)c1OC	x	-8.1%	5.5%	8.6%	-15.1%[10.9 µM]
Cc1ccc2nc3ccc(N4CCN(C)CC4)nn3c(=O)c2c1	17.1%	u	-2.8%	3.98µM*	-15.0%
Cc1nn(-c2ccccc2)c2nc(C3CC3)cc(C(=O)Nc3cccc(F)c3)c12	x	-1.9%	u	11.3%	18.0%[10.9 µM]
CCNc1nc(N)nc(Oc2ccc(OCCOc3ccc(Cl)cc3Cl)nn2)n1	6.31µM*	-0.7%	-0.4%	3.3%	-18.6%
CCOc1ccc(-c2oc3cc(Cl)ccc3c(=O)c2O)cc1OC	x	7.94µM*	-4.9%	-15.2%	6.1%[10.9 µM]
CCNc1nc(NCC)nc(Oc2ccc(OCC)nn2)n1	u	2.0%	2.4%	0.8%	-8.7%
Cc1nc2nc(SCC(=O)N(C)Cc3ccccc3)nn2c(C)c1Cc1ccccc1Cl	x	-22.7%	u	-0.3%	4.5%[10.9 µM]
CCOC(=O)c1[nH]c2ccccc2c1NC(=O)c1cc(OC)c(OC)c(OC)c1	3.16µM*	-3.2%	2.6%	7.4%	-13.3%
COc1cc2ccccc2cc1C(=O)Nc1ccc2oc(-c3ccccc3)nc2c1	x	-19.4%	4.5%	-4.5%	-8.6%[10.9 µM]
C/C=C/Cn1c(SC)nc2c1c(=O)[nH]c(=O)n2C	10µM*	-5.4%	u	-2.7%	x
C=CCN(CC=C)c1nc2ccccc2nc1C(C#N)C(=O)OCCOC (centres undefined)	15.8µM*	21.1%	-1.5%	12.8%	-14.4%
COc1ccccc1NC(=O)c1cc2cc3ccc(OC)c(Cl)c3nc2s1	x	-2.5%	6.1%	-5.3%	-12.1%[10.9 µM]
Cc1ccc(CCNC(=O)c2ccc3c(c2)c(C)c(C)n3Cc2ccccc2)cc1	x	3.3%	-1.0%	8.6%	-9.2%[10.9 µM]
CCN1c2ccccc2NC2N=C(OC)C(c3ccccc3)C21 (centres undefined)	u	12.6µM*	u	u	-24.6%
COc1cc(NC(=O)N2CCSc3ccccc32)cc(OC)c1OC	x	x	x	-2.8%	x
SMILES	CRE Fsk mod	p53ts 39C kill	IkB sig inh	p53ts 32C tox	Peg3 imprint
CN(C)C(=O)c1ccc(-c2nc(-n3ccnc3)c3ccccc3n2)cc1	u	10µM*	-0.3%[11.4 µM]	7.94µM*	-63.6%
Cc1csc(C(C#N)C(=O)c2cc3ccccc3o2)n1 (centres undefined)	-3.5%	5.01µM*	u	5.01µM*	-59.3%
CCOC(=O)c1c(C)[nH]c(C)c1C(=O)CSc1nnnn1-c1ccccc1	16.5%	-16.6%	0.5%	8.3%	-14.4%
CCc1ccc(NC(=O)NCCc2c(C)nn(C)c2C)cc1	x	15.4%	0.0%	2.0%	-11.5%[10.9 µM]
CC(C)C(=O)Nc1ccc(-c2nc3cccnc3o2)cc1	7.3%	10µM*	3.8%	10µM*	-36.7%
CCCCCCC1C(C#N)=C(N)OC2=C1C(=O)CC(C)(C)C2 (centres undefined)	10µM*	3.8%	2.4%	-9.2%	-13.5%
CS(=O)(=O)Nc1cccc(-c2nc(Nc3ccncc3)c3ccccc3n2)c1	6.31µM*	-9.0%	-3.9%[11.4 µM]	0.0%	-6.2%
O=C1c2ccccc2C(=O)C1c1ccc2ccccc2n1	6.6%	2.51µM*	u	u	8.7%
COC(=O)Nc1nnc(-c2ccccc2Cl)s1	u	12.6µM*	-1.4%	10µM*	u
N#Cc1cc2c(=O)n3ccccc3nc2n(CCCn2ccnc2)c1=N	10µM*	5.4%	-0.5%	6.9%	2.6%
CCc1ccc(-c2cn3c(n2)sc2cc(C(=O)NCCc4ccc(OC)cc4OC)ccc23)cc1	x	-2.8%	3.6%	3.0%	-3.8%[10.9 µM]
CC(C)CN(CC(C)C)c1nc(-c2ccc(Cl)cc2)nc2ccccc12	x	-7.2%	u	4.8%	6.4%[10.9 µM]
CC1CC(C)CN(S(=O)(=O)c2ccc(C(=O)Nc3nnc(-c4cccs4)o3)cc2)C1 (centres undefined)	-9.5%	15.8µM*	6.3%	6.0%	-32.1%
c1coc(-c2nnc(SCc3cn4ccccc4n3)o2)c1	10µM*	3.5%	-0.3%	6.9%	0.3%
[ClH+][Cu][ClH+].[Cu].[OH2+]c1ccc2ccccc2c1CN1CCCCC1.[OH2+]c1ccc2ccccc2c1CN1CCCCC1	x	x	x	x	-13.4%[10.9 µM]
COc1cccc(C(=O)N(Cc2ccc3c(c2)OCO3)Cc2nc3ccccc3c(=O)[nH]2)c1	5.01µM*	10.1%	-0.8%	4.9%	-13.4%
COc1ccc(Cc2nc(-c3ccc(-n4cccc4)cc3)no2)cc1OC	u	-6.5%	5.2%	-9.4%	-15.4%
CCOc1ccc(N(Cc2cc3cc(C)ccc3[nH]c2=O)C(=O)c2cccc(Cl)c2)cc1	x	-14.8%	-1.3%	13.0%	-1.2%[10.9 µM]
O=C(Nc1ccc(NC(=O)c2ccco2)nc1)c1cccnc1	2.2%	12.6µM*	u	10µM*	-46.5%
Cc1cccc(CSc2nc3cccnc3n2Cc2ccc(C(=O)NCc3ccco3)cc2)c1	x	x	x	-18.4%	x
CCOC(=O)c1c(-c2ccccc2)oc2ccc(NS(=O)(=O)c3ccc(OC)cc3)cc12	x	-15.6%	u	20.2%	-21.0%[10.9 µM]
Brc1c(CSc2nnc(-c3ccco3)o2)nc2ccccn12	3.16µM*	-8.0%	-3.4%	-13.1%	-10.2%
Cc1ccc(CN2C(=O)C(=O)c3cc(Br)cc(C)c32)cc1	x	10µM*	u	u	-23.1%[10.9 µM]
Cc1ccccc1C(=O)N1CCCCC1CCN1CCCCC1 (centres undefined)	x	-24.7%	u	0.9%	-12.9%[10.9 µM]
CCCOc1ccc(CN2C(=O)C(=O)c3cccc(C)c32)cc1	x	15.8µM*	0.5%	42.9%	-26.1%[10.9 µM]
CCOC(=O)Nc1nnc(-c2ccccc2OC)s1	27.1%	-7.9%	-2.0%	-10.6%	0.4%
Cc1nc2ccc(Cl)cc2nc(C)/c1=N\O	2.3%	2.1%	2.1%	4.6%	17.6%
